Results filed as inconclusive are left out. Active and inactive are the calls of the source. Calls follow the shape of the dose curve; as a rule, active = well fitted inhibition curve with a large enough effect; inconclusive = small, poorly fitted or top-dose-only effect; inactive = flat fitted curve, though single readings scatter.
Columns and labels:
[1] = qHTS profiling for inhibitors of Plasmodium falciparum proliferation (AID 504749); also: nearly all actives have a fitted effect of over 60% in size;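 as to activity, negative = inhibition: 0% = DMSO vehicle and full inhibition = artemisinin control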; settings: P. falciparum in erythrocytes, SYBR Green DNA, 72 h
Method in brief: (§1)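 P. falciparum-infected erythrocytes (0.3% parasitemia, 2.5% hematocrit final) were exposed to compounds for 72 h at 37 C in 5% CO2, then lysed with SYBR Green buffer overnight at room temperature; parasite DNA fluorescence was normalized to artemisinin and DMSO controls.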

3D7 = test: as above; settings: P. falciparum in erythrocytes, SYBR Green DNA, 72 h; series mostly up to 28.7 µM
Method in brief: as §1

7G8 = test: as above; settings: P. falciparum in erythrocytes, SYBR Green DNA, 72 h; series mostly up to 28.7 µM
Method in brief: as §1

AA1029 = test: as above; settings: P. falciparum in erythrocytes, SYBR Green DNA, 72 h; series mostly up to 28.7 µM
Method in brief: as §1

AS120 = test: as above; settings: P. falciparum in erythrocytes, SYBR Green DNA, 72 h; series mostly up to 28.7 µM
Method in brief: as §1

ATS189 = test: as above; settings: P. falciparum in erythrocytes, SYBR Green DNA, 72 h; series mostly up to 28.7 µM
Method in brief: as §1

ATS95 = test: as above; settings: P. falciparum in erythrocytes, SYBR Green DNA, 72 h; series mostly up to 28.7 µM
Method in brief: as §1

C2A = test: as above; settings: P. falciparum in erythrocytes, SYBR Green DNA, 72 h; series mostly up to 28.7 µM
Method in brief: as §1

CP185 = test: as above; settings: P. falciparum in erythrocytes, SYBR Green DNA, 72 h; series mostly up to 28.7 µM
Method in brief: as §1

CP191 = test: as above; settings: P. falciparum in erythrocytes, SYBR Green DNA, 72 h; series mostly up to 28.7 µM
Method in brief: as §1

CP192 = test: as above; settings: P. falciparum in erythrocytes, SYBR Green DNA, 72 h; series mostly up to 28.7 µM
Method in brief: as §1

CP194 = test: as above; settings: P. falciparum in erythrocytes, SYBR Green DNA, 72 h; series mostly up to 28.7 µM
Method in brief: as §1

[2] = at 28.7 µM (top of the series), parasite line A
[3] = at 28.7 µM (top of the series), parasite line B
[4] = at 12.8 µM (top of the series), parasite line A
[5] = at 12.8 µM (top of the series), parasite line B
Potency is read from the fitted curve at half-maximal effect.

Cc1c(C(C)C)c(=O)n(-c2ccccc2)n1C
inactive: activity, negative = inhibition [1, 2] 5.32% | activity, negative = inhibition [1, 3] 0.527% | Potency (3D7) | Potency (7G8) | Potency (AA1029) | Potency (AS120) | Potency (ATS189) | Potency (ATS95) | Potency (C2A) | Potency (CP185) | Potency (CP191) | Potency (CP192) | Potency (CP194)

Nc1ccc(/C=C/c2ccc(N)cc2S(=O)(=O)O)c(S(=O)(=O)O)c1
inactive: activity, negative = inhibition [1, 2] -8.57% | activity, negative = inhibition [1, 3] 7.68% | Potency (3D7) | Potency (7G8) | Potency (AA1029) | Potency (AS120) | Potency (ATS189) | Potency (ATS95) | Potency (C2A) | Potency (CP185) | Potency (CP191) | Potency (CP192) | Potency (CP194)

O=C(Nc1ccc(Cl)c(Cl)c1)C1CC1
inactive: activity, negative = inhibition [1, 2] -11.1% | activity, negative = inhibition [1, 3] -1.73% | Potency (3D7) | Potency (7G8) | Potency (AA1029) | Potency (AS120) | Potency (ATS189) | Potency (ATS95) | Potency (C2A) | Potency (CP185) | Potency (CP191) | Potency (CP192) | Potency (CP194)

CCCCCCCCCCCCCCCC[N+](C)(C)CC
active: Potency ([1]; parasite line A) 3.98 µM | Potency ([1]; parasite line B) 5.01 µM | Potency (3D7) 3.55 µM | Potency (7G8) 3.55 µM | Potency (AA1029) 4.47 µM | Potency (AS120) 5.01 µM | Potency (ATS189) 10 µM | Potency (ATS95) 6.31 µM | Potency (C2A) 3.55 µM | Potency (CP185) 3.98 µM | Potency (CP191) 3.98 µM | Potency (CP192) 4.78 µM | Potency (CP194) 6.01 µM

OC(CCN1CCCCC1)(c1ccccc1)c1ccccc1
active: Potency (7G8) 11.2 µM | Potency (AA1029) 7.94 µM | Potency (AS120) 11.2 µM | Potency (ATS95) 8.91 µM
inactive: activity, negative = inhibition [1, 2] 0.409% | activity, negative = inhibition [1, 3] -16.8% | Potency (3D7)

COc1cc2c(cc1OC)C(C(C(=O)N(CCc1ccc(OC)c(OC)c1OC)CCc1ccc(OC)c(OC)c1OC)c1ccccc1)=NCC2 (centres undefined)
active: Potency (3D7) 4.47 µM | Potency (7G8) 0.316 µM | Potency (AA1029) 2.51 µM | Potency (ATS95) 3.55 µM | Potency (CP185) 10 µM | Potency (CP191) 10 µM | Potency (CP192) 13.5 µM | Potency (CP194) 13.5 µM
inactive: activity, negative = inhibition [1, 2] 14.8% | activity, negative = inhibition [1, 3] -1.99% | Potency (AS120) | Potency (ATS189) | Potency (C2A)

Cc1c(F)c(N2CCNC(C)C2)cc2c1c(=O)c(C(=O)O)cn2C1CC1 (centres undefined)
inactive: activity, negative = inhibition [1, 2] 8.42% | activity, negative = inhibition [1, 3] 6.98% | Potency (3D7) | Potency (7G8) | Potency (AA1029) | Potency (AS120) | Potency (ATS189) | Potency (ATS95) | Potency (C2A) | Potency (CP185) | Potency (CP191) | Potency (CP192) | Potency (CP194)

COc1ccc(CCN2CCC(Nc3nc4ccccc4n3Cc3ccc(F)cc3)CC2)cc1
active: Potency ([1]; parasite line A) 1.41 µM | Potency ([1]; parasite line B) 2.24 µM | Potency (3D7) 1.78 µM | Potency (7G8) 2.24 µM | Potency (AA1029) 3.55 µM | Potency (AS120) 3.55 µM | Potency (ATS189) 4.47 µM | Potency (ATS95) 3.98 µM | Potency (C2A) 2.51 µM | Potency (CP185) 3.55 µM | Potency (CP191) 2.24 µM | Potency (CP192) 12 µM | Potency (CP194) 9.53 µM

Cc1ccnc(NS(=O)(=O)c2ccc(N)cc2)n1
inactive: activity, negative = inhibition [1, 4] 9.46% | activity, negative = inhibition [1, 5] -14.9% | Potency (3D7) | Potency (7G8) | Potency (AA1029) | Potency (AS120) | Potency (ATS189) | Potency (ATS95) | Potency (C2A) | Potency (CP185) | Potency (CP191) | Potency (CP192) | Potency (CP194)

Cc1ccc(C(=O)C(C)CN2CCCCC2)cc1 (centres undefined)
inactive: activity, negative = inhibition [1, 2] 1.87% | activity, negative = inhibition [1, 3] 6.22% | Potency (3D7) | Potency (AA1029) | Potency (AS120) | Potency (ATS95) | Potency (C2A) | Potency (CP185) | Potency (CP192) | Potency (CP194)
active: Potency (7G8) 11.2 µM

Cc1ncc(CSSCc2cnc(C)c(O)c2CO)c(CO)c1O
inactive: activity, negative = inhibition [1, 2] 0.466% | activity, negative = inhibition [1, 3] -3.16% | Potency (3D7) | Potency (7G8) | Potency (AA1029) | Potency (AS120) | Potency (ATS189) | Potency (ATS95) | Potency (C2A) | Potency (CP185) | Potency (CP191) | Potency (CP192) | Potency (CP194)

CC(C)(CO)[C@@H](O)C(=O)NCCCO
inactive: activity, negative = inhibition [1, 2] 10.4% | activity, negative = inhibition [1, 3] -1.02% | Potency (3D7) | Potency (7G8) | Potency (AA1029) | Potency (AS120) | Potency (ATS189) | Potency (ATS95) | Potency (C2A) | Potency (CP185) | Potency (CP191) | Potency (CP192) | Potency (CP194)

CCCCCCc1ccc(O)cc1O
inactive: activity, negative = inhibition [1, 2] 6.34% | activity, negative = inhibition [1, 3] 12.1% | Potency (3D7) | Potency (7G8) | Potency (AA1029) | Potency (AS120) | Potency (ATS189) | Potency (ATS95) | Potency (C2A) | Potency (CP185) | Potency (CP191) | Potency (CP192) | Potency (CP194)

COc1ccc(/C=C/C(=O)c2ccc(OC)cc2OC)cc1
active: Potency ([1]; parasite line A) 3.16 µM | Potency ([1]; parasite line B) 8.91 µM | Potency (3D7) 10 µM | Potency (7G8) 5.01 µM | Potency (AA1029) 6.31 µM | Potency (AS120) 8.91 µM | Potency (ATS189) 5.62 µM | Potency (ATS95) 11.2 µM | Potency (C2A) 11.2 µM | Potency (CP185) 8.91 µM | Potency (CP191) 3.16 µM | Potency (CP192) 13.5 µM | Potency (CP194) 12 µM

O=C1OC(c2ccc(O)cc2)(c2ccc(O)cc2)c2ccccc21
inactive: activity, negative = inhibition [1, 2] -7.68% | activity, negative = inhibition [1, 3] 10.2% | Potency (3D7) | Potency (7G8) | Potency (AA1029) | Potency (AS120) | Potency (ATS95) | Potency (C2A) | Potency (CP185) | Potency (CP191) | Potency (CP194)

NC(CO)(CO)CO
inactive: activity, negative = inhibition [1, 2] 6.7% | activity, negative = inhibition [1, 3] -0.553% | Potency (3D7) | Potency (7G8) | Potency (AA1029) | Potency (AS120) | Potency (ATS189) | Potency (ATS95) | Potency (C2A) | Potency (CP185) | Potency (CP191) | Potency (CP192) | Potency (CP194)

CN1C(CCl)Nc2cc(Cl)c(S(N)(=O)=O)cc2S1(=O)=O (centres undefined)
inactive: activity, negative = inhibition [1, 2] 6.24% | activity, negative = inhibition [1, 3] -11.6% | Potency (3D7) | Potency (7G8) | Potency (AA1029) | Potency (AS120) | Potency (ATS189) | Potency (ATS95) | Potency (C2A) | Potency (CP185) | Potency (CP191) | Potency (CP192) | Potency (CP194)

CCN1CCCC1=O
inactive: activity, negative = inhibition [1, 2] 3.13% | activity, negative = inhibition [1, 3] 11.2% | Potency (3D7) | Potency (AA1029) | Potency (AS120) | Potency (ATS189) | Potency (ATS95) | Potency (C2A) | Potency (CP185) | Potency (CP191) | Potency (CP192) | Potency (CP194)

C#C[C@]1(O)CC[C@H]2[C@@H]3CCc4cc(OC5CCCC5)ccc4[C@H]3CC[C@@]21C
inactive: activity, negative = inhibition [1, 2] -10.1% | activity, negative = inhibition [1, 3] -11.7% | Potency (3D7) | Potency (AA1029) | Potency (ATS189) | Potency (C2A) | Potency (CP185) | Potency (CP192) | Potency (CP194)

c1ccc(CNCCNCc2ccccc2)cc1
inactive: activity, negative = inhibition [1, 2] 2.06% | activity, negative = inhibition [1, 3] 5.37% | Potency (3D7) | Potency (CP191) | Potency (CP192)
active: Potency (7G8) 10 µM

CN(C)CCCOc1nn(Cc2ccccc2)c2ccccc12
inactive: activity, negative = inhibition [1, 4] -0.403% | activity, negative = inhibition [1, 5] -0.662% | Potency (3D7) | Potency (AS120) | Potency (C2A) | Potency (CP185) | Potency (CP191) | Potency (CP192) | Potency (CP194)

CCCCCCCCCCCCCCCCCC(=O)OCC(O)CO (centres undefined)
inactive: activity, negative = inhibition [1, 2] 5.19% | activity, negative = inhibition [1, 3] 11.8% | Potency (7G8) | Potency (AA1029) | Potency (AS120) | Potency (ATS189) | Potency (ATS95) | Potency (C2A) | Potency (CP185) | Potency (CP191) | Potency (CP192) | Potency (CP194)
